In all, about 350,000 compounds went through this assay and about 9,900 (2.8%) were called active. Entries that show only a call come without a potency. Inconclusive results (about 15%) are left out. Calls follow the shape of the dose curve; as a rule, active = well fitted activation curve with a large enough effect; inconclusive = small, poorly fitted or top-dose-only effect; inactive = no such curve, though single readings can be large or run the other way. Only a selection was taken, and actives are over-represented in it overall.
Potency is read from the fitted curve at half-maximal effect.

A short description of the experiment: A quantitative high throughput screen for small molecules that induce DNA re-replication in MCF 10a normal breast cells. Also: nearly all actives have a fitted effect of over 50% in size. Particulars: MCF 10A DNA re-replication, Hoechst nuclear intensity, 48 h; series mostly up to 46.1 µM. The source says:
H Molecular Libraries Probe Production Network [MLPCN]
NIH Chemical Genomics Center [NCGC]
Assay Provider: Melvin DePamphilis, NICHD, NIH
Eukaryotic cells normally restrict genome duplication to once per cell division. When this process is aberrant, DNA re-replication occurs when cells reinitiate DNA replication before the first round of replication is complete. DNA re-replication induces the DNA damage response, arrests cell proliferation, and triggers apoptosis. The cell cycle components cyclin A, Cdt-1, Cdc6 and geminin are critical regulators of this process and their misregulation results in DNA re-replication in normal and cancer cells. To identify compounds that induce re-replication in normal cells, an image-based assay was used to measure DNA content of nuclei, as detected by the fluorescent DNA binding dye, Hoechst. Cell nuclei were imaged by a fluorescence scanning plate imager and compounds that induce DNA re-replication were identified by the increase of nuclei with elevated fluorescence intensity
For screening, 250 cells in 5 uL/well were dispensed into black clear 1536-well plates (Aurora) using a solenoid-based dispenser. Following transfer of 23 nL compound or DMSO vehicle by a pin tool, the plates were incubated 48 hr at 37 C and 5% CO2. After addition of 1 uL/well Hoescht stain, the plates were incubated 40 min at 37 C, 5% CO2 and total intensity of fluorescent objects (nuclei) were enumerated by an Acumen Explorer Ex3 (TTP LabTech) fluorescence scanning plate imager (405 nm excitation, 500-530 nm emission).
Keywords: NIH Roadmap, MLPCN, MLI, MLSMR, qHTS, NCGC, DNA replication, cancer
As for `O=C1[C@@H](c2ccccc2)[C@@H](c2ccccc2)N1c1cccnc1`, the Potency entry was “inactive”. Next, `Nc1ccccc1SC(C[N+](=O)[O-])c1ccccc1` (centres undefined): 10.3 µM (active); `O=C(NCCN1CCOCC1)c1ccc2c(c1)N(Cc1ccc(Cl)cc1)CCS2`: “inactive”. In the case of `CCOc1ccccc1Nc1nnc(SCc2ccc(C(=O)OC)o2)s1`, the Potency is 18.4 µM (active). The same measure for `CC(C)N(C(=O)CSc1nnc(NC2CC2)s1)c1ccccc1`: “inactive”. For `O=C(COc1ccccc1)NCCc1nc2ccccc2[nH]1`, the Potency result is “inactive”. Turning to `CC(=O)Nc1ccc(NC(=O)C(NS(=O)(=O)c2ccc3c(c2)OCCO3)C(C)C)cc1` (centres undefined), the Potency result was “inactive”.

As for `COc1cccc(C=CC(=O)C=CC=Cc2ccccc2)c1`, the Potency is 16.4 µM (active). Next, `CC(C)(C)OC(=O)N(Cc1ccccc1)Cc1ccc(OCc2cccc(NC(=O)c3ccccc3)c2)cc1`: “inactive”. Next, `OC1CCCN(c2ncnc3c2nnn3Cc2c(F)cccc2Cl)C1` (centres undefined): 16.4 µM (active); `Cc1cccc(N(CC(=O)N=Nc2c(O)[nH]c3ccccc23)S(C)(=O)=O)c1C`: “inactive”; `Cc1ccc(S(=O)(=O)N2C[C@@H]3CCCC[C@@H]3[C@@H](C)[C@H]2c2cn(Cc3ccccc3)c3ccc(F)cc23)cc1`: “inactive”. Take `O=C1C[C@@H]2c3c(cccc3CN1Cc1ccccc1)C[C@@H](O)[C@H]2O`: the Potency entry was “inactive”. Take `O=C(CSc1ccccc1)Nc1cc(Cl)ccc1Oc1ccccc1`: the Potency result was “inactive”. The same measure for `O=C1NCC(Nc2ccccc2)C(=O)N1` (centres undefined): “inactive”.

Take `CN(CCc1ccccc1)C(=O)c1cccc(NC(=O)Cc2ccc([N+](=O)[O-])cc2)c1`: the Potency result was “inactive”.

For `CC(C)(C)c1ccc(/C=C/C(=O)NC2CCS(=O)(=O)C2)cc1` (centres undefined), the Potency was 0.92 µM (active).

Regarding `COc1cccc(/C(C)=N/Nc2ncc(Cl)cc2Cl)c1`, the Potency entry is “inactive”. The same measure for `Cc1ccc(CCC(=O)Nc2ncc(Cc3cc(Cl)ccc3Cl)s2)o1`: 1.16 µM (active). `Cc1ccc(NS(=O)(=O)c2ccc(N/N=C/c3ccccc3OCC(=O)O)c([N+](=O)[O-])c2)c(C)c1`: the Potency result is “inactive”.

For the molecule `CCN(CC)c1ccc(NC(=O)c2ccc(Cl)nc2)cc1`, the Potency is 5.8 µM (active).

Consider `O=C(COC(=O)C1CCCO1)Nc1nc(-c2ccc(F)cc2)cs1` (centres undefined), for which the Potency result is “inactive”. The same measure for `NN=C(NN=Cc1ccccc1)c1ccccc1`: “inactive”; for `CC(NCC(=O)Nc1ccccc1C(=O)NC1CC1)c1ccccc1Cl` (centres undefined): “inactive”. Next, `CCOC(=O)C(CO)NC(=O)C1(NC(C)=O)CCCC1` (centres undefined): “inactive”. The same measure for `COc1cccc(CC(=O)Nc2nc(-c3ccc(OC)c(OC)c3)cs2)c1`: “inactive”; for `CCCCn1c(N)c(N(CCC(C)C)C(=O)COC(=O)c2ccc(CC)cc2)c(=O)[nH]c1=O`: “inactive”; for `CCCCCOc1ccc(CSC2=NCCN2)cc1[N+](=O)[O-]`: 20.6 µM (active). For `Cc1ccc(S(=O)(=O)N2CCC(C(=O)N3CCCCCCC3)CC2)cc1`, the Potency result is “inactive”. The same measure for `O=C(Nc1ccc2ccccc2c1[N+](=O)[O-])c1ccccc1`: “inactive”. The same measure for `O=C(O)c1ccc(NC(=O)C2CCCCC2)cc1`: “inactive”.

Turning to `CCOC(=O)C1CCN(CC(=O)Nc2ccc(OC)c(S(=O)(=O)N3CCCCC3)c2)CC1`, the Potency entry is “inactive”. The same measure for `Cc1cccc(-n2ncc(C#N)c2-n2cccc2)c1`: “inactive”; for `Cc1ccc(-n2nc3ccc(NC(=O)/C=C/c4ccco4)cc3n2)cc1C`: 8.2 µM (active). The same measure for `CC(Sc1ccccc1F)C(=O)Nc1cccc(S(=O)(=O)N2CCOCC2)c1` (centres undefined): “inactive”.

In the case of `COc1ccc(-c2c(C#Cc3ccsc3)c3cc(-c4ccc(CN5CCOCC5)cc4)ccc3n2C)cc1`, the Potency entry was “inactive”. Turning to `COc1ccc(OC)c(NC(=O)c2sc3nc(C)cc(C)c3c2N)c1`, the Potency was 11.6 µM (active). Next, `COc1ccc(S(=O)(=O)N2CCOCC2)cc1NC(=O)Cc1coc2cc(C)ccc12`: “inactive”. The same measure for `COc1ccc(OC)c(S(=O)(=O)Nc2c(C)nn(C)c2C)c1`: “inactive”; for `CC[C@]1(C(=O)OC)[C@H]2C(=O)N(Cc3ccccc3)C(=O)[C@H]2[C@H]2CN=C(SCc3ccc(Cl)cc3)N21`: “inactive”; for `CCCN1C2CCCC1CC(NC(=O)NC13CC4CC(CC(C4)C1)C3)C2` (centres undefined): “inactive”. On to `COC(=O)Cc1ccc(OC(=O)C2CCN(S(=O)(=O)c3ccc(OC)c(OC)c3)CC2)cc1`, for which the Potency entry was “inactive”. Next, `O=C(O)/C=C/C(=O)Nc1ccc(F)cc1F`: “inactive”; `O=C(N[C@@H](Cc1ccccc1)C(=O)OCc1ccccc1)c1nc[nH]c1C(=O)NC1CCNCC1`: “inactive”; `CC(C)c1nccn1S(=O)(=O)c1cc([N+](=O)[O-])ccc1Cl`: “inactive”. The same measure for `COC(=O)c1c(NC(=O)CCCC(=O)O)sc2c1CCCCC2`: “inactive”. The same measure for `O=C(Nc1nnc(-c2ccccc2)o1)c1cccc(S(=O)(=O)N2CCOCC2)c1`: “inactive”; for `O=C(Nc1ccc(Br)cn1)c1ccc([N+](=O)[O-])o1`: 4.11 µM (active).

For the molecule `CCc1ccccc1NC(=O)c1ccc2snnc2c1`, the Potency entry is “inactive”.

As to `Cc1cccc(NC(=O)C2CCCN2S(=O)(=O)c2ccc(F)cc2)c1C` (centres undefined), the Potency result is “inactive”. The same measure for `COc1ccc(N(C(=O)c2snc(C(N)=O)c2N)C(C(=O)NC2CCCC2)c2ccc(C)o2)c(OC)c1` (centres undefined): 20.6 µM (active); for `COc1cc(NC(=O)c2cccnc2SC)cc(OC)c1`: “inactive”; for `COc1ccc(C)cc1S(=O)(=O)N1CCN(S(=O)(=O)c2cc(C(=O)O)ccc2C)CC1`: “inactive”.

As for `COc1ccc(S(=O)(=O)N(C)C[C@@H]2Oc3ccc(NC(=O)Nc4c(C)noc4C)cc3C(=O)N([C@H](C)CO)C[C@@H]2C)cc1`, the Potency entry was “inactive”. The same measure for `C=CCO/N=C(\C)c1c(O)c(C)c(-c2ccccc2)n(-c2ccccc2)c1=O`: “inactive”; for `CN1CCN(C(=O)C2=C[C@H](c3ccc4c(c3)OCO4)C[C@H](OCc3ccc(CO)cc3)O2)CC1`: 8.2 µM (active); for `O=C(NCC1CCCO1)c1ccc(S(=O)(=O)Nc2ccc(F)cc2)cc1` (centres undefined): “inactive”. Next, `COc1ccc(NS(=O)(=O)c2ccc(N3CCOCC3)c(NC(=O)/C=C/C(=O)O)c2)cc1`: “inactive”. Next, `NC(=O)C1CCN(C(=O)c2cc(S(=O)(=O)N3CCN(c4ccccc4)CC3)ccc2Cl)CC1`: “inactive”; `CC(C)(C)OC(=O)N[C@H](C(=O)OC(C)(C)C)c1ccc(Br)cc1`: “inactive”; `COc1ccc(S(=O)(=O)N2CCOCC2)cc1NC(=O)c1ccc(OCC(C)C)c(OC)c1`: “inactive”. With `N#CC(Cc1cc2ccccc2n1S(=O)(=O)c1ccccc1)OCc1ccccc1` (centres undefined), the Potency entry was “inactive”. Next, `Cc1ccsc1C(=O)OCC(=O)NCCc1ccccc1`: “inactive”. Next, `COc1cccc(-c2cc(C(=O)N/N=C/c3ccc(OC)c(COC(C)=O)c3)c3ccccc3n2)c1`: “inactive”.

For the origin of these results see PubChem BioAssay AID624296 (National Center for Advancing Translational Sciences (NCATS), 2012).
